Test [1] can be described thus: Primary qHTS for inhibitors of nuclear receptor binding SET domain protein 2 (NSD2) in an isogenic RCH-ACV NSD2 p.E1099K mutant (9B) (AID 1645876). Also: potency is read from the fitted curve at half-maximal effect; nearly all actives have a fitted effect of over 70% in size.
Test [2] concerns the target Phospholipid hydroperoxide glutathione peroxidase GPX4 (Homo sapiens) (UniProt P36969). Put plainly: Primary qHTS Assay for Inhibitors of Recombinant Selenoprotein Glutathione Peroxidase 4 (GPX4) (AID 1845192). Also: nearly all actives have a fitted effect of over 65% in size. Also: potency is read from the fitted curve at half-maximal effect. An outline of the steps: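 NADPH consumption, followed by fluorescence at 340/450 nm between 0 and 15 min, reports GPX4 activity via coupled glutathione reductase (100 nM). Enzyme 200 nM was pre-exposed to compound 30 min; 0.5 mM cumene hydroperoxide and 1 mM GSH served as substrates.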
In general terms: qHTS replaces the single test concentration by a dilution series.

A short description of test [3]: qHTS drug screen for cell cycle checkpoint inhibitors in PARPi-resistant BRCA-mutant ovarian cancer cell lines. (AID 1963452; calls by dose curve). The following applies: PEO1/OlaR viability, CellTiter-Glo luminescence, 96 h, stronger effect = lower value. In a few lines: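 PEO1, PEO4 and PEO1/OlaR ovarian cancer cells, 600 per well, exposed 96 h at 37C to a dilution series. Viability read by CellTiter-Glo luminescence, normalized to DMSO and empty wells; activity summarized as Z-AUC.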

Test [4] in a line: Primary qHTS for inhibitors of nuclear receptor binding SET domain protein 2 (NSD2) in an RCH-ACV wild type WT cells (2C) (AID 1645877). Also: potency is read from the fitted curve at half-maximal effect; nearly all actives have a fitted effect of over 70% in size.
Test [5] in a line: NCATS anti-infectives library activity on HEK293 viability as a counter-qHTS vs the C. elegans viability qHTS (AID 1745854).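 Also: HEK293 cells exposed to compounds for 24 hr before the viability read; % is scaled to controls: 0 for no effect and ±100 for the full control effect.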 An outline of the steps:
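Cytotoxicity in human HEK293 cells is measured by ATP-dependent CellTiter-Glo luminescence following a 24 hr incubation with titrated library compounds at 37C. Top final concentration is 41.7 uM.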

Test [6] concerns the target Rap guanine nucleotide exchange factor 3 (Homo sapiens) (UniProt O95398). Put plainly: Confirmatory qHTS for antagonist of cAMP-regulated guanine nucleotide exchange factor 3 (EPAC1) (AID 1645880). Also: nearly all actives have a fitted effect of over 55% in size. Also: potency is read from the fitted curve at half-maximal effect. In a few lines: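 Nucleotide exchange uses 100 nM EPAC1, 250 nM RAP1B-BODIPY-GDP and 50 uM GDP, with compounds in a concentration-titration series. After 5 min at room temperature, fluorescence (480 nm ex/540 nm em) is read every 5 min for 30 min. Data are normalized to control ATA and DMSO.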

Test [7] shares this target. Put plainly: Confirmatory qHTS for agonist of cAMP-regulated guanine nucleotide exchange factor 3 (EPAC1) (AID 1645881).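 Also: EPAC1 catalysed release of BODIPY-GDP from Rap1B seen as fluorescence loss; 100% = effect of cAMP agonist control; nearly all actives have a fitted effect of over 75% in size.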
The target of test [8] is Rap guanine nucleotide exchange factor 4 (Homo sapiens) (UniProt Q8WZA2). Put plainly: Confirmatory qHTS for agonist of cAMP-regulated guanine nucleotide exchange factor 4 (EPAC2) (AID 1645884).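 Also: nucleotide exchange releases bodipy-GDP from Rap1 and this lowers its fluorescence; % is scaled to controls: 0 for no effect and ±100 for the full control effect; nearly all actives have a fitted effect of over 65% in size.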
Rap guanine nucleotide exchange factor 4 (Homo sapiens), sequence (Q8WZA2 whole entry, looked up): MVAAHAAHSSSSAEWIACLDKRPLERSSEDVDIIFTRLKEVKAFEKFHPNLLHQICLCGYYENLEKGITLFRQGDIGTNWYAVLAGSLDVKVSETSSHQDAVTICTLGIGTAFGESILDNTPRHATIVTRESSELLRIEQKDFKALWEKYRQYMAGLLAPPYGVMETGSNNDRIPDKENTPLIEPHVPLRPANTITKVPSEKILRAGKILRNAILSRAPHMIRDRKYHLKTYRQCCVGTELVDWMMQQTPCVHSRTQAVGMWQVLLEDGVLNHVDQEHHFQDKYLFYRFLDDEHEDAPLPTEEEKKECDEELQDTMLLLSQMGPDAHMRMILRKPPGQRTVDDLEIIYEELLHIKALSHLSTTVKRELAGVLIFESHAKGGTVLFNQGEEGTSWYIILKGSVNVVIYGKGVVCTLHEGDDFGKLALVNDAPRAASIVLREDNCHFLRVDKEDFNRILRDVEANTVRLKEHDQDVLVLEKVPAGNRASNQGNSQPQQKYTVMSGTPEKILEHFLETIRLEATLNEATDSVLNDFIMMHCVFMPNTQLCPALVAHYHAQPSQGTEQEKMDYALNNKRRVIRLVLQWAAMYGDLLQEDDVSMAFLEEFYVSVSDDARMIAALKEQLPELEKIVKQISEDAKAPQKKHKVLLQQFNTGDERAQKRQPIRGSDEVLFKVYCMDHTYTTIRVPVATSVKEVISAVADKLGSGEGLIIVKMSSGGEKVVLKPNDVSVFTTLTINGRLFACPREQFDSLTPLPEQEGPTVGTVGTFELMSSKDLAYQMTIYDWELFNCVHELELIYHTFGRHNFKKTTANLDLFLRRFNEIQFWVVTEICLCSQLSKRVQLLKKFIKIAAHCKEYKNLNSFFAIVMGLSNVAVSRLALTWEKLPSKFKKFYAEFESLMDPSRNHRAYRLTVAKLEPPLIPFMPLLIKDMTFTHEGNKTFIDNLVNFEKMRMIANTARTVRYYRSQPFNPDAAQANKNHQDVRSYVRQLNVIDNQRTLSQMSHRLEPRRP
Test [9] shares this target. Put plainly: Confirmatory qHTS for antagonist of cAMP-regulated guanine nucleotide exchange factor 4 (EPAC2) (AID 1645885). Also: nearly all actives have a fitted effect of over 25% in size. Also: potency is read from the fitted curve at half-maximal effect.

Inconclusive results are not listed. The source made the active and inactive calls. Unless noted, calls follow the shape of the dose curve; as a rule, active = well fitted curve in the direction sought with a large enough effect; inconclusive = small, poorly fitted or top-dose-only effect, or another doubt; inactive = no such curve, though single readings can be large; an effect the other way counts as inactive or inconclusive.

The values below come from PubChem BioAssay (NCATS).

Rap guanine nucleotide exchange factor 3 (Homo sapiens), sequence (O95398 whole entry, looked up): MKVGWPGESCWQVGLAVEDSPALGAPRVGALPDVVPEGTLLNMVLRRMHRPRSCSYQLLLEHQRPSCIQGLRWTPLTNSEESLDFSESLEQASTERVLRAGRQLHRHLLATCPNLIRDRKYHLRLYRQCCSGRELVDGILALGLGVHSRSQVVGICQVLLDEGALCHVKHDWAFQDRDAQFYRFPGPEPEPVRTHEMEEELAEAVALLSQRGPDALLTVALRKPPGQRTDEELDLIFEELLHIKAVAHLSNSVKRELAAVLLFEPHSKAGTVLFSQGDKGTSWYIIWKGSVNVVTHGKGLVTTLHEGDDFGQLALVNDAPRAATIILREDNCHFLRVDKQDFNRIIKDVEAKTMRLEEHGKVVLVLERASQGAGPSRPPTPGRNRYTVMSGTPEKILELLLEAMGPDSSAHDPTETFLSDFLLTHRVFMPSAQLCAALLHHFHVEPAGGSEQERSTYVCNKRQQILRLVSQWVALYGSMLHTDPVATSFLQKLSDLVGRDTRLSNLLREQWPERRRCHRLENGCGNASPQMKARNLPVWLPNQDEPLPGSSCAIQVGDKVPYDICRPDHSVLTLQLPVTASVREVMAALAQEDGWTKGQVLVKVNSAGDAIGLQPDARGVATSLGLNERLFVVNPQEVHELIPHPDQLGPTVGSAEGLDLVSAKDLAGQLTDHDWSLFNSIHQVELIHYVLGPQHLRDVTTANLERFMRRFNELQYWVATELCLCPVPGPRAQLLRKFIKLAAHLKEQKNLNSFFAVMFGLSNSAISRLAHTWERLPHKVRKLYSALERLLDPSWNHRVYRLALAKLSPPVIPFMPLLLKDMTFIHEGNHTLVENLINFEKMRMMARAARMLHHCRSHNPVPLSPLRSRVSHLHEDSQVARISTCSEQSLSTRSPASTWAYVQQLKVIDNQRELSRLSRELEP
Phospholipid hydroperoxide glutathione peroxidase GPX4 (Homo sapiens), sequence (P36969 whole entry, looked up): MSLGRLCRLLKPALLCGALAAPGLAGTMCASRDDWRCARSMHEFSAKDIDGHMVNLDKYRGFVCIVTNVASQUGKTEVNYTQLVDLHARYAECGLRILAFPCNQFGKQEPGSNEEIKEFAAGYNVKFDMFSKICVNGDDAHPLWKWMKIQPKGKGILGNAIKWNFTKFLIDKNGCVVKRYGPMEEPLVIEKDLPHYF

On to `C[C@@H]1COCCN1c1cc(-c2ccnn2C)c2ccnc(-c3ccn[nH]3)c2n1`, for which the figures for the Potency in test [1] and in test [2] were 209 nM (active) and 20.2 µM (active), respectively. Moreover, the figures for the Z-AUC in test [3], in test [3] (measured here: PEO1 parental Z-AUC) and in [3] (measured here: PEO4 Z-AUC) were -0.499 (inactive), -1.38 and -1.35, respectively.
Consider `CCC[C@H](NC(=O)[C@@H]1[C@H]2CCC[C@H]2CN1C(=O)[C@@H](NC(=O)[C@@H](NC(=O)c1cnccn1)C1CCCCC1)C(C)(C)C)C(=O)C(=O)NC1CC1`, for which, in [4], the Potency is 5.9 µM (active). For the same compound, the outcome in test [5] was inactive. The Potency result in [2] was “inactive”.
On to `CCC1CCCCN1CCCNC(=O)CCC(=O)N1CC(C)Oc2ccccc21` (stereo not given), for which the Potency entry in test [6], in [7], in test [8] and in test [9] was “inactive” in each case.
As to `Fc1ccccc1N1CCN(c2ncnc3onc(-c4ccc(Cl)cc4)c23)CC1`, the Potency result in [6], in test [7], in test [8] and in test [9] was “inactive” throughout.
Turning to `CCc1ccccc1NC(=O)CCC(=O)N1CCN(C(C)=O)CC1`, the Potency entry in [6], in [7], in test [8] and in [9] was “inactive” throughout.
With `C/C(CC(=O)Nc1ccc2ccccc2c1)=N\NC(=O)c1cnccn1`, the Potency entry in [6], in test [7], in test [8] and in test [9] was “inactive” throughout.
With `COc1ccc(-c2nc3cc(C)ccc3cc2CN(C(=O)c2cccs2)C2CC2)cc1OC`, the Potency entry in [6], in [7] and in test [8] was “inactive” throughout. The Potency in test [9] was 49.4 µM (active).
Regarding `Cn1cccc1-c1cc(C(=O)N/N=C/c2ccc(F)cc2)[nH]n1`, the Potency result in test [6], in test [7] and in [9] was “inactive” throughout. Besides, the activation in [8] was -2.5% [at 17.1 µM, percent relative to cAMP agonist control] (inactive).
Turning to `CC(C)CC1C(=O)N(Cc2cn(CCC3OCCCO3)nn2)CCS(=O)(=O)N1Cc1ccc(-c2ccc(F)cc2)cc1` (stereo not given), the Potency result in test [6], in [7], in test [8] and in test [9] was “inactive” each time.
Regarding `Cn1c(O)c(N=NC(=O)c2ccccc2O)c2ccccc21`, the Potency in test [6] is 53.6 µM (active). The Potency entry in test [7], in test [8] and in test [9] was “inactive” throughout.
For `O=C1[C@H](Cc2ccccc2)NCCCC[C@H](c2ccco2)N1Cc1ccccc1`, the Potency entry in test [6], in test [7], in test [8] and in test [9] was “inactive” each time.
As to `CC(C)C[C@@H](COc1ccccc1)N1CCN(Cc2ccccc2)CCC1=O`, the Potency entry in test [6], in [7] and in test [8] was “inactive” throughout. Moreover, the Potency in test [9] is 62.2 µM (active).
In the case of `O=C(Nc1ccc(Cl)cc1)N[C@@H]1CC[C@H](CCNS(=O)(=O)c2ccccc2F)O[C@@H]1CO`, the Potency entry in test [6], in test [7], in test [8] and in test [9] was “inactive” in each case.
For `O=C(C[n+]1cccc2cc(Cl)ccc21)c1ccc(Br)cc1`, the Potency result in [6], in test [7], in [8] and in test [9] was “inactive” each time.
With `CC(=O)Nc1ccc(SC[C@H](C)CN2CC[C@H](C(C)(C)C)CCC2=O)cc1`, the Potency result in test [6], in test [7] and in test [8] was “inactive” throughout. In addition, the Potency in test [9] was 44.1 µM (active).
As for `CCc1ccccc1NC(=O)c1oc(=O)c2ccccc2c1-c1ccccc1`, the Potency result in [6], in test [7], in test [8] and in test [9] was “inactive” each time.
Turning to `Cc1[nH]c2ccccc2c1/C=C/c1ccnc2ccccc12`, the Potency entry in test [6], in [7], in test [8] and in test [9] was “inactive” throughout.
As to `CN(C)c1ccc(/C=C/c2ccnc3ccc(F)cc23)cc1`, the Potency result in test [6], in [7], in [8] and in test [9] was “inactive” in each case.
Turning to `COc1ccccc1CNC(=O)CSc1ccc(-c2cccs2)nn1`, the Potency entry in test [6], in test [7], in test [8] and in test [9] was “inactive” throughout.
For the compound `COc1ccc(CNC(=O)[C@@H]2CC=C[C@@H]3CCN(Cc4ccccc4)C(=O)[C@@H]32)cc1`, the Potency entry in test [6], in test [7], in [8] and in test [9] was “inactive” throughout.
Take `CC(=O)CCc1oc2ccc(C)cc2c1-c1ccccc1`: the Potency result in test [6], in test [7], in [8] and in test [9] was “inactive” each time.
As to `COc1cc2c3nnc(-c4ccccc4)c-3cn(Cc3ccc(F)cc3)c2cc1OC`, the Potency entry in [6], in [7], in test [8] and in test [9] was “inactive” in each case.
As to `COc1ccccc1N1CCN(c2ccc3c(c2)S(=O)(=O)c2cccc(C(=O)NCC4CC4)c2C3=O)CC1`, the Potency result in test [6], in test [7], in test [8] and in test [9] was “inactive” each time.
Consider `C1=Cc2ccccc2/C1=C\c1ccc2c(c1)OCO2`, for which the Potency result in test [6], in [7], in test [8] and in test [9] was “inactive” in each case.
Take `CC(C(=O)Nc1ccccc1C(F)(F)F)n1nc(-c2ccccc2)c2c(c1=O)CCCC2` (stereo not given): the Potency entry in [6], in test [7], in test [8] and in test [9] was “inactive” throughout.
For the compound `CN(C)CCNC(=O)c1cccc(-c2cnc3c(NC=O)cc(-c4cccc(C(F)(F)F)c4)cn23)c1`, the Potency entry in test [6], in [7], in test [8] and in test [9] was “inactive” in each case.
As to `COc1cc(/C=N/NC(=O)c2ccccc2)ccc1O`, the Potency entry in test [6], in test [7], in test [8] and in [9] was “inactive” throughout.
Regarding `CCOC(=O)C1CCCN(c2cc(=O)n(C3CCCCC3)c(=O)[nH]2)C1` (stereo not given), the Potency result in [6], in test [7], in [8] and in test [9] was “inactive” in each case.
In the case of `Cc1cccc(NC(=O)CC2Nc3cccc4cccc(c34)NC2=O)c1` (stereo not given), the Potency in [6] was 75.7 µM (active). Also, the Potency entry in [7], in [8] and in [9] was “inactive” in each case.
Turning to `Cc1cc(NC(=O)CSc2nc(-c3ccccc3)nc3c2c(=O)n(C)c(=O)n3C)no1`, the Potency result in test [6], in test [7] and in [9] was “inactive” each time. The activation in test [8] is 0% [at 17.1 µM, percent relative to cAMP agonist control] (inactive).
